These results are taken from publication PMC11006913.

Common to all, as to assay: PBM; 200 nM protein, PBS
Common to all, as to details: dsDNA, one strand shown

Test [1] deals with HOXB9 (Homo sapiens, UniProt P17482 171-250, T197M).
Test [2] concerns the target HOXC10 (Homo sapiens, UniProt Q9NYD6 254-340).
For test [3], the target named is HOXB6 (Homo sapiens, UniProt P17509 132-218, K202E).
Test [4] addresses HOXB9 (Homo sapiens, UniProt P17482 171-250).
Test [5] has as its target MSX2 (Homo sapiens, UniProt P35548 130-214, R199I).
Test [6] addresses HOXC10 (Homo sapiens, UniProt Q9NYD6 254-340, K271E).
Test [7] addresses MSX2 (Homo sapiens, UniProt P35548 130-214).
In test [8] the target is HOXB9 (Homo sapiens, UniProt P17482 171-250, R186Q).
For test [9], the target named is MSX2 (Homo sapiens, UniProt P35548 130-214, F161Y).
Test [10] addresses HOXB6 (Homo sapiens, UniProt P17509 132-218).
Test [11] has as its target HOXA7 (Homo sapiens, UniProt P31268 116-202).
Test [12] has as its target ALX3 (Homo sapiens, UniProt O95076 139-225, N203Q).
The target in test [13] is HOXC9 (Homo sapiens, UniProt P31274 178-260, R222W).
For test [14], the target named is HOXA7 (Homo sapiens, UniProt P31268 116-202, W177C).
In test [15] the target is HOXC9 (Homo sapiens, UniProt P31274 178-260, K195R).
Test [16] has as its target HOXC9 (Homo sapiens, UniProt P31274 178-260).
The target of test [17] is HOXC9 (Homo sapiens, UniProt P31274 178-260, R193K).
The target of test [18] is ALX3 (Homo sapiens, UniProt O95076 139-225).
Test [19] concerns the target ALX3 (Homo sapiens, UniProt O95076 139-225, L168Q).
For test [20], the target named is ALX3 (Homo sapiens, UniProt O95076 139-225, L168V).
Test [21] addresses ALX3 (Homo sapiens, UniProt O95076 139-225, N203S).

HOXC9 (Homo sapiens, UniProt P31274 178-260, R222W), sequence (P31274 178-260 R222W): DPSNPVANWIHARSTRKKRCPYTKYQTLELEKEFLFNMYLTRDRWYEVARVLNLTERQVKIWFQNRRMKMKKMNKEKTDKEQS
HOXB9 (Homo sapiens, UniProt P17482 171-250), sequence (P17482 171-250): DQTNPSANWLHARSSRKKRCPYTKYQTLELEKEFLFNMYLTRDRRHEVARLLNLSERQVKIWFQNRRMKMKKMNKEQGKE
HOXB9 (Homo sapiens, UniProt P17482 171-250, T197M), sequence (P17482 171-250 T197M): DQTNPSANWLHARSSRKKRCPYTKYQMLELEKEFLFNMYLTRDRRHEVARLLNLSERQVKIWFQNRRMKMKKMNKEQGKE
HOXC10 (Homo sapiens, UniProt Q9NYD6 254-340), sequence (Q9NYD6 254-340): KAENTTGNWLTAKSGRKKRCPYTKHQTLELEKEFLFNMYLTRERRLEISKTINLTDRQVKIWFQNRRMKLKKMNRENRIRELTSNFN
HOXC10 (Homo sapiens, UniProt Q9NYD6 254-340, K271E), sequence (Q9NYD6 254-340 K271E): as the sequence (Q9NYD6 254-340) above, with K18E counted along it
HOXB9 (Homo sapiens, UniProt P17482 171-250, R186Q), sequence (P17482 171-250 R186Q): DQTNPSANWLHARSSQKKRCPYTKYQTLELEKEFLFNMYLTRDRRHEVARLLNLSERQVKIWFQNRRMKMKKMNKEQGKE
HOXB6 (Homo sapiens, UniProt P17509 132-218, K202E), sequence (P17509 132-218 K202E): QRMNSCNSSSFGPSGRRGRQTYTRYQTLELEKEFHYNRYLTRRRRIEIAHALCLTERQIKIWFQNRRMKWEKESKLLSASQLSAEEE
MSX2 (Homo sapiens, UniProt P35548 130-214, F161Y), sequence (P35548 130-214 F161Y): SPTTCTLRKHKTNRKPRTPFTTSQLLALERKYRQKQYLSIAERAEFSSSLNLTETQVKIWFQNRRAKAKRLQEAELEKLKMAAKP
HOXC9 (Homo sapiens, UniProt P31274 178-260, R193K), sequence (P31274 178-260 R193K): as the sequence (P31274 178-260 R222W) above, with R16K, W45R counted along it
HOXC9 (Homo sapiens, UniProt P31274 178-260, K195R), sequence (P31274 178-260 K195R): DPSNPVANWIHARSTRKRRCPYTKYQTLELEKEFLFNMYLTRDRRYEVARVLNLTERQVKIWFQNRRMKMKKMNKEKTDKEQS
MSX2 (Homo sapiens, UniProt P35548 130-214, R199I), sequence (P35548 130-214 R199I): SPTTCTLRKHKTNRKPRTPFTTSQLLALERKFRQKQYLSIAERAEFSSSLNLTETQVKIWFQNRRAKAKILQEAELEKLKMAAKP
HOXC9 (Homo sapiens, UniProt P31274 178-260), sequence (P31274 178-260): as the sequence (P31274 178-260 R222W) above, with W45R counted along it
ALX3 (Homo sapiens, UniProt O95076 139-225, N203Q), sequence (O95076 139-225 N203Q): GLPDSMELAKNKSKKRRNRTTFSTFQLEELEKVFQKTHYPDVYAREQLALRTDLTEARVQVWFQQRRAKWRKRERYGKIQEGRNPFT
MSX2 (Homo sapiens, UniProt P35548 130-214), sequence (P35548 130-214): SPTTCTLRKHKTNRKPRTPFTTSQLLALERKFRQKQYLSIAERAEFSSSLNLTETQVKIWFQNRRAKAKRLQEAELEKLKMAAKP
HOXA7 (Homo sapiens, UniProt P31268 116-202), sequence (P31268 116-202): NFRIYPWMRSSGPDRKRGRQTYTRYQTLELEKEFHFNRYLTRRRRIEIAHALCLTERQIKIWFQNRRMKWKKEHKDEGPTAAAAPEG
ALX3 (Homo sapiens, UniProt O95076 139-225, N203S), sequence (O95076 139-225 N203S): as the sequence (O95076 139-225 N203Q) above, with Q65S counted along it
HOXA7 (Homo sapiens, UniProt P31268 116-202, W177C), sequence (P31268 116-202 W177C): as the sequence (P31268 116-202) above, with W62C counted along it
ALX3 (Homo sapiens, UniProt O95076 139-225), sequence (O95076 139-225): as the sequence (O95076 139-225 N203Q) above, with Q65N counted along it
ALX3 (Homo sapiens, UniProt O95076 139-225, L168Q), sequence (O95076 139-225 L168Q): as the sequence (O95076 139-225 N203Q) above, with L30Q, Q65N counted along it
HOXB6 (Homo sapiens, UniProt P17509 132-218), sequence (P17509 132-218): as the sequence (P17509 132-218 K202E) above, with E71K counted along it
ALX3 (Homo sapiens, UniProt O95076 139-225, L168V), sequence (O95076 139-225 L168V): as the sequence (O95076 139-225 N203Q) above, with L30V, Q65N counted along it

For CGTGAAGC, the binding signal with HOXB9 [1] is 8.57 upbm affinity estimate (log intensity, higher = more binding, comparable within an allelic series); with HOXC10 [2], 10 upbm affinity estimate (log intensity, higher = more binding, comparable within an allelic series); in the test with HOXB6 [3], 9.08 upbm affinity estimate (log intensity, higher = more binding, comparable within an allelic series); with HOXB9 [4], 8.56 upbm affinity estimate (log intensity, higher = more binding, comparable within an allelic series); in the test with MSX2 [5] it was 9.57 upbm affinity estimate (log intensity, higher = more binding, comparable within an allelic series); with HOXC10 [6], 10 upbm affinity estimate (log intensity, higher = more binding, comparable within an allelic series). For the same sequence, the binding signal was 9.35 upbm affinity estimate (log intensity, higher = more binding, comparable within an allelic series) with MSX2 [7]; 8.45 upbm affinity estimate (log intensity, higher = more binding, comparable within an allelic series) with HOXB9 [8]; 9.38 upbm affinity estimate (log intensity, higher = more binding, comparable within an allelic series) with MSX2 [9]; 8.9 upbm affinity estimate (log intensity, higher = more binding, comparable within an allelic series) with HOXB6 [10].
For the sequence GAGTCTCC, the binding signal with HOXB9 [1] was 8.54 upbm affinity estimate (log intensity, higher = more binding, comparable within an allelic series); in the test with HOXC10 [2], 10 upbm affinity estimate (log intensity, higher = more binding, comparable within an allelic series); in the test with HOXB9 [4], 8.49 upbm affinity estimate (log intensity, higher = more binding, comparable within an allelic series); with HOXC10 [6], 9.99 upbm affinity estimate (log intensity, higher = more binding, comparable within an allelic series); with HOXB9 [8] it was 8.45 upbm affinity estimate (log intensity, higher = more binding, comparable within an allelic series).
Turning to AATAATAA, the binding signal with HOXB9 [1] was 9.97 upbm affinity estimate (log intensity, higher = more binding, comparable within an allelic series); with HOXA7 [11], 10.8 upbm affinity estimate (log intensity, higher = more binding, comparable within an allelic series); in the test with HOXB6 [3] it was 10 upbm affinity estimate (log intensity, higher = more binding, comparable within an allelic series); in the test with ALX3 [12], 8.58 upbm affinity estimate (log intensity, higher = more binding, comparable within an allelic series); with HOXC9 [13], 11.1 upbm affinity estimate (log intensity, higher = more binding, comparable within an allelic series); with HOXA7 [14], 8.85 upbm affinity estimate (log intensity, higher = more binding, comparable within an allelic series).
Take CCGCTCCG: the binding signal in the test with HOXB9 [1] is 8.44 upbm affinity estimate (log intensity, higher = more binding, comparable within an allelic series); with HOXC9 [15], 9.63 upbm affinity estimate (log intensity, higher = more binding, comparable within an allelic series); with HOXB9 [4], 8.59 upbm affinity estimate (log intensity, higher = more binding, comparable within an allelic series); with HOXC9 [16] it was 9.73 upbm affinity estimate (log intensity, higher = more binding, comparable within an allelic series); with HOXC9 [17], 9.74 upbm affinity estimate (log intensity, higher = more binding, comparable within an allelic series); with HOXB9 [8], 8.66 upbm affinity estimate (log intensity, higher = more binding, comparable within an allelic series). For the same sequence, the binding signal with HOXC9 [13] is 9.7 upbm affinity estimate (log intensity, higher = more binding, comparable within an allelic series).
ACATTAAA: the binding signal with HOXB9 [1] is 9.92 upbm affinity estimate (log intensity, higher = more binding, comparable within an allelic series); in the test with HOXC9 [15], 12.6 upbm affinity estimate (log intensity, higher = more binding, comparable within an allelic series); in the test with HOXB9 [4], 12 upbm affinity estimate (log intensity, higher = more binding, comparable within an allelic series); in the test with HOXC9 [16], 12.6 upbm affinity estimate (log intensity, higher = more binding, comparable within an allelic series); with HOXC9 [17] it was 12.6 upbm affinity estimate (log intensity, higher = more binding, comparable within an allelic series); in the test with HOXC10 [6], 11.8 upbm affinity estimate (log intensity, higher = more binding, comparable within an allelic series). Also, the binding signal with HOXB9 [8] is 11.7 upbm affinity estimate (log intensity, higher = more binding, comparable within an allelic series); with HOXC9 [13] it was 11 upbm affinity estimate (log intensity, higher = more binding, comparable within an allelic series).
Turning to CTCACGGC, the binding signal with HOXB9 [1] is 8.44 upbm affinity estimate (log intensity, higher = more binding, comparable within an allelic series); with HOXC10 [2], 10 upbm affinity estimate (log intensity, higher = more binding, comparable within an allelic series); in the test with HOXB9 [4], 8.41 upbm affinity estimate (log intensity, higher = more binding, comparable within an allelic series); with MSX2 [5], 9.58 upbm affinity estimate (log intensity, higher = more binding, comparable within an allelic series); with ALX3 [12] it was 7.72 upbm affinity estimate (log intensity, higher = more binding, comparable within an allelic series); with HOXC10 [6] it was 10 upbm affinity estimate (log intensity, higher = more binding, comparable within an allelic series). The binding signal with MSX2 [7] was 9.43 upbm affinity estimate (log intensity, higher = more binding, comparable within an allelic series); in the test with ALX3 [18] it was 7.47 upbm affinity estimate (log intensity, higher = more binding, comparable within an allelic series); with ALX3 [19], 7.78 upbm affinity estimate (log intensity, higher = more binding, comparable within an allelic series); with HOXB9 [8], 8.46 upbm affinity estimate (log intensity, higher = more binding, comparable within an allelic series); with ALX3 [20], 7.81 upbm affinity estimate (log intensity, higher = more binding, comparable within an allelic series); in the test with MSX2 [9], 9.43 upbm affinity estimate (log intensity, higher = more binding, comparable within an allelic series). Moreover, the binding signal with ALX3 [21] is 7.72 upbm affinity estimate (log intensity, higher = more binding, comparable within an allelic series).
